According to article PMC7862700, “An all-to-all approach to the identification of sequence-specific readers for epigenetic DNA modifications on cytosine”:

target: T1, ELF3 (Homo sapiens, UniProt P78545 1-371); assay: DAPPL (digital affinity profiling via proximity ligation, sequencing); 10 mM Tris-HCl pH 7.5, 50 mM NaCl, 1 mM DTT, 4% glycerol, room temperature, 30 min; GST-TFs on glutathione beads, 16-mer random dsDNA library, 0.1% formaldehyde crosslink after washing; high values mean tight binding; conditions: protein: recombinant; tags: N-terminal GST; dsDNA, one strand shown
T1 sequence: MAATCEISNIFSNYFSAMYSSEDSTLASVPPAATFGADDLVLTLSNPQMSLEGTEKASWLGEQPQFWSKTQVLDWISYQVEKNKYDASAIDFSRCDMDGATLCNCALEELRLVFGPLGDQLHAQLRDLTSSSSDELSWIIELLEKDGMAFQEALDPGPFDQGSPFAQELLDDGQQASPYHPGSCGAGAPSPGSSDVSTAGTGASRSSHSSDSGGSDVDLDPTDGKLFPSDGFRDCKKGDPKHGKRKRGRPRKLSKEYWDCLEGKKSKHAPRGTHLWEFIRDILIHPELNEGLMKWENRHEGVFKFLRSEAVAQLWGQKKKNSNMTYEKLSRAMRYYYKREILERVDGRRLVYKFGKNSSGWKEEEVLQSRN
Outline: (§1)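 Pools of DNA-barcoded human transcription factors, expressed in yeast as GST fusions on glutathione beads and combined with a tag-only sample, were incubated with 200 nmole of a 16-mer random double-stranded DNA library. Incubation took 30 min at room temperature in Tris/NaCl/DTT/glycerol buffer and was followed by washing, 0.1% formaldehyde crosslinking, proximity ligation (BsaI/T4 ligase, 1 h, 37 °C), PCR amplification and sequencing on an Illumina NextSeq500. Binding signal is the ratio of a hexamer's read frequency for a factor to its frequency for the tag-only sample.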

Point of comparison: GATGTT, binding signal 1.22 fold enrichment (6-mer frequency, TF over GST control). Against it:
- AATTTC — higher, 1.75 fold enrichment (6-mer frequency, TF over GST control)
- ACCAAT — higher, 1.28 fold enrichment (6-mer frequency, TF over GST control)
- TAACAC — lower, 1.16 fold enrichment (6-mer frequency, TF over GST control)
- TTAGGG — lower, 1.2 fold enrichment (6-mer frequency, TF over GST control)
- CTACAC — higher, 1.39 fold enrichment (6-mer frequency, TF over GST control)
- CTAGCT — lower, 1.07 fold enrichment (6-mer frequency, TF over GST control)
- ATCCAT — higher, 1.32 fold enrichment (6-mer frequency, TF over GST control)
- TAGTAC — lower, 1.14 fold enrichment (6-mer frequency, TF over GST control)
- TTTGAA — higher, 1.3 fold enrichment (6-mer frequency, TF over GST control)
- AACCTA — lower, 1.16 fold enrichment (6-mer frequency, TF over GST control)
- CCTTAG — lower, 1.05 fold enrichment (6-mer frequency, TF over GST control)
- CGCGCT — lower, 1.05 fold enrichment (6-mer frequency, TF over GST control)
- CATCTA — higher, 1.33 fold enrichment (6-mer frequency, TF over GST control)
- TCTATT — higher, 1.35 fold enrichment (6-mer frequency, TF over GST control)
- CTATTT — higher, 2.07 fold enrichment (6-mer frequency, TF over GST control)
- TTCAGG — lower, 1.07 fold enrichment (6-mer frequency, TF over GST control)
- GCTATA — the same, 1.22 fold enrichment (6-mer frequency, TF over GST control)
- CTCATT — higher, 1.35 fold enrichment (6-mer frequency, TF over GST control)
- CAATTT — higher, 1.53 fold enrichment (6-mer frequency, TF over GST control)

target: CRX (Homo sapiens, UniProt O43186 1-299); assay: as above; conditions: protein: recombinant; tags: N-terminal GST; dsDNA, one strand shown
Sequence (O43186 whole entry): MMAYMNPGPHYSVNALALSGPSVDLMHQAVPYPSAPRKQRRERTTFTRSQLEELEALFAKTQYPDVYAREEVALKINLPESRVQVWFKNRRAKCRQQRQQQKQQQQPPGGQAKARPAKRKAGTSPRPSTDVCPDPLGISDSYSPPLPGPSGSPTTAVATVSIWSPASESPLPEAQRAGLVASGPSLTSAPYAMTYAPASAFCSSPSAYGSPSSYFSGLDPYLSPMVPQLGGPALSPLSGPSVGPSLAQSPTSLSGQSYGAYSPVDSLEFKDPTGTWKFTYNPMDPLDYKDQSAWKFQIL
Outline: as §1

Point of comparison: AAAACT, binding signal 1.16 fold enrichment (6-mer frequency, TF over GST control). Against it:
- TCTTCG — higher, 1.61 fold enrichment (6-mer frequency, TF over GST control)
- GCTTTG — higher, 1.49 fold enrichment (6-mer frequency, TF over GST control)
- TCTCTG — higher, 1.49 fold enrichment (6-mer frequency, TF over GST control)
- TAAAAG — higher, 1.72 fold enrichment (6-mer frequency, TF over GST control)
- CCTTAA — higher, 2.17 fold enrichment (6-mer frequency, TF over GST control)
- CTTTTT — higher, 1.25 fold enrichment (6-mer frequency, TF over GST control)
- CTTCAA — higher, 1.22 fold enrichment (6-mer frequency, TF over GST control)
- ACTAAA — higher, 1.6 fold enrichment (6-mer frequency, TF over GST control)
- ATATCC — higher, 1.58 fold enrichment (6-mer frequency, TF over GST control)
- AATCTC — higher, 2.5 fold enrichment (6-mer frequency, TF over GST control)
- TACCCG — higher, 1.29 fold enrichment (6-mer frequency, TF over GST control)
- CCTGTT — higher, 1.21 fold enrichment (6-mer frequency, TF over GST control)
- TTTTCC — higher, 1.44 fold enrichment (6-mer frequency, TF over GST control)
- TAATAC — higher, 2.45 fold enrichment (6-mer frequency, TF over GST control)
- GACTTC — lower, 1.12 fold enrichment (6-mer frequency, TF over GST control)
- ATGGCA — lower, 1.11 fold enrichment (6-mer frequency, TF over GST control)
- TCCGAC — higher, 1.25 fold enrichment (6-mer frequency, TF over GST control)
- TTACAG — higher, 1.85 fold enrichment (6-mer frequency, TF over GST control)
- AATTTC — higher, 1.49 fold enrichment (6-mer frequency, TF over GST control)
- ACCAAT — the same, 1.16 fold enrichment (6-mer frequency, TF over GST control)
- TAACAC — higher, 1.56 fold enrichment (6-mer frequency, TF over GST control)
- TTAGGG — higher, 2.19 fold enrichment (6-mer frequency, TF over GST control)
- CTACAC — lower, 1.05 fold enrichment (6-mer frequency, TF over GST control)
- CTAGCT — higher, 1.31 fold enrichment (6-mer frequency, TF over GST control)
- ATCCAT — higher, 1.55 fold enrichment (6-mer frequency, TF over GST control)
- TAGTAC — higher, 1.29 fold enrichment (6-mer frequency, TF over GST control)
- TTTGAA — higher, 1.28 fold enrichment (6-mer frequency, TF over GST control)
- AACCTA — higher, 1.2 fold enrichment (6-mer frequency, TF over GST control)
- GATGTT — lower, 1.08 fold enrichment (6-mer frequency, TF over GST control)
- CCTTAG — higher, 1.28 fold enrichment (6-mer frequency, TF over GST control)
- CGCGCT — lower, 1.06 fold enrichment (6-mer frequency, TF over GST control)
- CATCTA — higher, 1.29 fold enrichment (6-mer frequency, TF over GST control)
- TCTATT — higher, 1.37 fold enrichment (6-mer frequency, TF over GST control)
- CTATTT — higher, 1.64 fold enrichment (6-mer frequency, TF over GST control)
- TTCAGG — lower, 1.01 fold enrichment (6-mer frequency, TF over GST control)
- GCTATA — higher, 1.23 fold enrichment (6-mer frequency, TF over GST control)
- CTCATT — higher, 1.45 fold enrichment (6-mer frequency, TF over GST control)
- CAATTT — lower, 1.07 fold enrichment (6-mer frequency, TF over GST control)
